Screening data: PubChem, NMMLSC
Rows were chosen to be rich in hits. Some 0.93% of all compounds tested hit in one or more screens of this group.
LAP4 TOR yeast: alters LAP4-GFP fluorescence in TOR pathway yeast screen; S. cerevisiae LAP4-GFP multiplex, flow cytometry GFP, 3 h; median GFP as percent of DMSO wells; GFP response vs DMSO, % at 10 µM; 320,000 tested, 0.34% active;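 active = GFP response vs DMSO above a set limit, about the screen mean plus 3 SD, cut at about 150% in these data; inconclusive = under 70 cell events counted for the yeast strain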
CIT2-GFP yeast: yeast TOR pathway CIT2-GFP modulation; S. cerevisiae CIT2-GFP strain, flow cytometry, 3 h; 100 means same as DMSO wells; GFP response vs DMSO, % at 10 µM; 320,000 tested, 0.065% active;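 active = GFP response relative to DMSO above a set limit, near the screen mean plus 3 SD, cut at about 150% in these data; inconclusive = Fewer than 70 cells measured for a yeast strain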;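 note: ratio of well median GFP fluorescence to mean of DMSO wells on the plate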
AGP1-GFP MLPCN: yeast TOR pathway AGP1-GFP modulation; S. cerevisiae AGP1-GFP multiplex flow cytometry, 3 h; GFP as percent of DMSO wells; GFP response vs DMSO, % at 10 µM; 320,000 tested, 0.02% active;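 active = GFP response relative to DMSO above a set limit, near screen average plus 3 SD, cut at about 150% in these data; inconclusive = fewer than 70 cells counted for the yeast strain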;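 note: median GFP channel fluorescence of the gated AGP1 strain per well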
MEP2-GFP yeast: modulators of TOR pathway MEP2-GFP in S. cerevisiae | S. cerevisiae MEP2-GFP strain, flow cytometry GFP, 3 h; 100% = DMSO control level | GFP response vs DMSO, % at 10 µM | 330,000 tested, 0.51% active | AID 2016;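 active = GFP response versus DMSO above a set limit, roughly screen mean plus 3 SD, cut at about 180% in these data; inconclusive = fewer than 70 cells counted for a yeast strain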;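 note: median GFP fluorescence of the barcode-gated MEP2-GFP cells per well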
RPL19A TOR yeast: alters RPL19A-GFP fluorescence in TOR pathway yeast screen; S. cerevisiae RPL19A-GFP strain, flow cytometry, 3 h; stronger effect = lower value; percent response vs DMSO, % at 10 µM; 330,000 tested, 0.3% active; AID 2025;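 active = percent response vs DMSO below 50%; inconclusive = fewer than 70 events counted for the yeast strain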;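 note: median channel GFP fluorescence of the barcoded RPL19A-GFP strain; lower means less RPL19A-GFP as with rapamycin TOR inhibition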
Numbers stand for hits; [ ] = another dose, or the depositor's remark.

Screening Oc1ccc(Cl)cc1/C=N/c1nccs1 returned LAP4 TOR yeast inactive, CIT2-GFP yeast inactive, AGP1-GFP MLPCN inactive, MEP2-GFP yeast inactive and RPL19A TOR yeast inactive.
`COc1ccc(OCC(=O)NNC(=O)C(=O)N2CCCC2)cc1` gave LAP4 TOR yeast inactive, CIT2-GFP yeast inactive, AGP1-GFP MLPCN inactive, MEP2-GFP yeast inactive and RPL19A TOR yeast inactive.
Screening O=C(NNC1=NCCC1)c1cccc(Br)c1 returned LAP4 TOR yeast 174, CIT2-GFP yeast inactive, AGP1-GFP MLPCN inactive, MEP2-GFP yeast inactive and RPL19A TOR yeast inactive.
Screening CC(C)OC(=O)CSc1nc2ncc(Cl)cc2[nH]1 returned LAP4 TOR yeast inactive, CIT2-GFP yeast inactive, AGP1-GFP MLPCN inactive, MEP2-GFP yeast inactive and RPL19A TOR yeast inactive.
CC(=O)NCCSc1ccc(S(=O)(=O)N2CCCC2)cn1 was read as LAP4 TOR yeast inactive, CIT2-GFP yeast inactive, AGP1-GFP MLPCN inactive, MEP2-GFP yeast inactive and RPL19A TOR yeast inactive.
`Cc1ccc(NC(=O)c2cc(-c3ccc(C)o3)nc3ccccc23)cc1` gave LAP4 TOR yeast inactive, CIT2-GFP yeast inactive, AGP1-GFP MLPCN inactive, MEP2-GFP yeast inactive and RPL19A TOR yeast inactive.
For CC1=C(C(=O)OCC2CCCO2)C(c2ccncc2)C2=C(CC(C)(C)CC2=O)N1 (stereo not given) the results were LAP4 TOR yeast inactive, CIT2-GFP yeast inconclusive, AGP1-GFP MLPCN inactive, MEP2-GFP yeast 216[may fluoresce violet] and RPL19A TOR yeast inactive.
`CC(C)(C)C(=O)/C=c1\s/c(=C\c2ccc(-c3ccc([N+](=O)[O-])cc3)o2)c(=O)n1CC(=O)NC(N)=O` gave LAP4 TOR yeast inactive, CIT2-GFP yeast 152, AGP1-GFP MLPCN inactive, MEP2-GFP yeast inactive and RPL19A TOR yeast inactive.
O=C(CSc1nncc(=O)[nH]1)NC1CCCCC1 was read as LAP4 TOR yeast inactive, CIT2-GFP yeast inactive, AGP1-GFP MLPCN inactive, MEP2-GFP yeast inactive and RPL19A TOR yeast inactive.
`CCN(CC)Cc1c(C(=O)N/N=C/c2ccccn2)nnn1-c1nonc1N` gave LAP4 TOR yeast inactive, CIT2-GFP yeast inconclusive, AGP1-GFP MLPCN inactive, MEP2-GFP yeast 295[may fluoresce violet] and RPL19A TOR yeast inactive.
Screening Cc1cc(C)c(NC(=O)c2cc(=O)c3ccccc3o2)c(C)c1 returned LAP4 TOR yeast inactive, CIT2-GFP yeast inactive, AGP1-GFP MLPCN inactive, MEP2-GFP yeast inactive and RPL19A TOR yeast inactive.
`O=C(CN(C1CCCCC1)S(=O)(=O)c1ccccc1)N1CCCC1` gave LAP4 TOR yeast inactive, CIT2-GFP yeast inactive, AGP1-GFP MLPCN inactive, MEP2-GFP yeast inactive and RPL19A TOR yeast inactive.
For CCOC(=O)c1c(C)[nH]c(C(=O)COC(=O)c2[nH]c(C)c(C(C)=O)c2C)c1C the results were LAP4 TOR yeast inactive, CIT2-GFP yeast inactive, AGP1-GFP MLPCN inactive, MEP2-GFP yeast inactive and RPL19A TOR yeast inactive.
Screening CCCCc1nnc(NC(=O)c2nc3nccc(C)n3n2)s1 returned LAP4 TOR yeast inactive, CIT2-GFP yeast inactive, AGP1-GFP MLPCN inactive, MEP2-GFP yeast 215 and RPL19A TOR yeast inactive.
CS/C(=N\S(=O)(=O)c1ccc(Cl)cc1)c1ccccc1 was read as LAP4 TOR yeast inactive, CIT2-GFP yeast inactive, AGP1-GFP MLPCN inactive, MEP2-GFP yeast inactive and RPL19A TOR yeast inactive.
Screening CCOc1cc(/C=C2\N=C(C)OC2=O)cc(Cl)c1OCC(=O)OC returned LAP4 TOR yeast 170, CIT2-GFP yeast inactive, AGP1-GFP MLPCN inactive, MEP2-GFP yeast inactive and RPL19A TOR yeast inactive.
For Clc1ccc(OCCn2cnc3ccccc32)c(Cl)c1 the results were LAP4 TOR yeast 155, CIT2-GFP yeast inactive, AGP1-GFP MLPCN inactive, MEP2-GFP yeast inactive and RPL19A TOR yeast inactive.
Screening COc1cccc(CN(C)C(=O)CNC(=O)c2ccc3c(c2)OCO3)c1OC returned LAP4 TOR yeast inactive, CIT2-GFP yeast inactive, AGP1-GFP MLPCN inactive, MEP2-GFP yeast inactive and RPL19A TOR yeast inactive.
O=C(NC(c1ccccc1)C(Cl)Cl)c1ccccc1 (stereo not given) was read as LAP4 TOR yeast inactive, CIT2-GFP yeast inactive, AGP1-GFP MLPCN 151, MEP2-GFP yeast inactive and RPL19A TOR yeast inactive.
`O=C(O)C1(c2ccccc2)CCN(S(=O)(=O)c2cccc(Cl)c2)CC1` gave LAP4 TOR yeast inactive, CIT2-GFP yeast inconclusive, AGP1-GFP MLPCN inconclusive, MEP2-GFP yeast 194[may fluoresce violet] and RPL19A TOR yeast 33[may fluoresce violet].
Cc1ccc(SCCCn2cncn2)cc1 was read as LAP4 TOR yeast inactive, CIT2-GFP yeast inconclusive, AGP1-GFP MLPCN inactive, MEP2-GFP yeast 320[may fluoresce violet] and RPL19A TOR yeast 45[may fluoresce violet].
Screening O=C(/C=C/c1ccc(Cl)cc1)c1ccc([N+](=O)[O-])o1 returned LAP4 TOR yeast inactive, CIT2-GFP yeast inconclusive, AGP1-GFP MLPCN inconclusive, MEP2-GFP yeast 279[may fluoresce violet] and RPL19A TOR yeast 42[may fluoresce violet].
`Nc1nonc1-c1noc(-c2ccccc2Br)n1` gave LAP4 TOR yeast inactive, CIT2-GFP yeast inconclusive, AGP1-GFP MLPCN inactive, MEP2-GFP yeast 261[may fluoresce violet] and RPL19A TOR yeast 45[may fluoresce violet].
Screening O=C(CN1CCS(=O)(=O)CC1)N/N=C/c1cccc(C(F)(F)F)c1 returned LAP4 TOR yeast inactive, CIT2-GFP yeast 150, AGP1-GFP MLPCN inactive, MEP2-GFP yeast inactive and RPL19A TOR yeast inactive.
For O=C(CNC(=O)C1(c2ccccc2)CC1)Nc1ccc(F)c(F)c1 the results were LAP4 TOR yeast inactive, CIT2-GFP yeast inactive, AGP1-GFP MLPCN inactive, MEP2-GFP yeast inactive and RPL19A TOR yeast inactive.
Screening O=C1C2CC=CCC2C(=O)N1Nc1ccccc1 (stereo not given) returned LAP4 TOR yeast inactive, CIT2-GFP yeast inactive, AGP1-GFP MLPCN inactive, MEP2-GFP yeast inactive and RPL19A TOR yeast inactive.
CCOc1cc(/C=N/Nc2ncc(C)c(=O)[nH]2)ccc1O was read as LAP4 TOR yeast inactive, CIT2-GFP yeast inactive, AGP1-GFP MLPCN inactive, MEP2-GFP yeast inactive and RPL19A TOR yeast inactive.
Screening CCc1cccc(NC(=O)COc2ccccc2)c1 returned LAP4 TOR yeast inactive, CIT2-GFP yeast inconclusive, AGP1-GFP MLPCN inconclusive, MEP2-GFP yeast 252[may fluoresce violet] and RPL19A TOR yeast 21[may fluoresce violet].
For CN1CCc2c(sc(/N=C/c3c[nH]c4ccccc34)c2C(N)=O)C1 the results were MEP2-GFP yeast 576[may fluoresce violet] and RPL19A TOR yeast inactive.
`Cc1ccc(C(=O)O)cc1N1C(=O)c2cccc3c([N+](=O)[O-])ccc(c23)C1=O` gave LAP4 TOR yeast inactive, CIT2-GFP yeast inactive, AGP1-GFP MLPCN inactive, MEP2-GFP yeast inactive and RPL19A TOR yeast inactive.
Screening CN(C)C(CNC(=O)CCNS(=O)(=O)c1ccccc1C(F)(F)F)c1ccccc1 (stereo not given) returned LAP4 TOR yeast inactive, CIT2-GFP yeast inactive, AGP1-GFP MLPCN inactive, MEP2-GFP yeast inactive and RPL19A TOR yeast inactive.
CSc1ncccc1C(=O)OCC(=O)c1[nH]c(C)c(C(C)=O)c1C was read as LAP4 TOR yeast inactive, CIT2-GFP yeast inactive, AGP1-GFP MLPCN inactive, MEP2-GFP yeast inactive and RPL19A TOR yeast inactive.
